Test results taken from PubChem BioAssay (Tox21).
A number with no mark means an inactive call. Inconclusive results are not listed. A call without a number means that no potency is given here. The source made the active and inactive calls. Unless noted, the call rests on the fitted dose curve.

How the values were obtained:
[1] = Nuclear factor erythroid 2-related factor 2/antioxidant responsive element (Nrf2/ARE) small molecule agonists: qHTS cell viability counter screen in human keratinocytes (AID 1919968; active means well fitted cell-killing curve with a large enough effect in the repeat runs; further: nearly all actives have a fitted effect of over 55% in size; further: potency means the concentration at half of the fitted maximal effect)
Outline: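 CellTiter-Fluor fluorescence, read 1 h after reagent, gave viability in the same wells as the ARE-luciferase assay. KeratinoSens cells (1,500/well) had 23 h compound exposure at 37 C/5% CO2 following 5 h plating.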

[2] = Nuclear factor erythroid 2-related factor 2/antioxidant responsive element (Nrf2/ARE) small molecule agonists: luciferase reporter gene qHTS assay in human keratinocytes (AID 1919969); further: nearly all actives have a fitted effect of over 35% in size; further: potency means the concentration at half of the fitted maximal effect
[3] = target: Gonadotropin-releasing hormone receptor (Homo sapiens) (UniProt P30968); experiment: Human gonadotropin-releasing hormone receptor (GnRHR) small molecule agonists, calcium flux assay in GnRHR-HEK293 cells (AID 1920063); further: nearly all actives have a fitted effect of over 35% in size
Outline: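 Agonist mode: compounds at 15 concentrations, in triplicate, went onto calcium dye-loaded GnRHR-HEK293 cells. Intracellular calcium was then followed as 480/540 nm fluorescence at 1 s intervals over 3 min.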

[4] = G protein-coupled receptor (GPCR) small molecule agonists, calcium flux assay: HEK293 wild type cell line counter screen (AID 1920065)
Outline: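 Calcium flux counter screen: compound added in agonist mode at 15 concentrations in triplicate to dye-loaded parental HEK293 cells. Fluorescence (480/540) read kinetically for 3 min; ATP served as positive control.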

[5] = p53 small molecule agonists, cell-based qHTS assay with human liver microsomes (AID 1963577)
Outline: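 p53RE-bla cells, 4,000/well, compound added after 5 h, with human liver microsomes 0.5 mg/mL and NADPH 0.5 mg/mL final; 16 h at 37 C, then LiveBLAzer 2 h RT, fluorescence.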

[6] = p53 small molecule agonists, cell-based qHTS assay with rat liver microsomes (AID 1963578)
Outline: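 p53RE-bla cells, 4,000/well, pre-incubated 5 h, then given compounds plus rat liver microsomes (0.5 mg/mL final) and NADPH (0.5 mg/mL final). Incubation 16 h at 37 C; beta-lactamase reporter read by LiveBLAzer fluorescence after 2 h at room temperature.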

[7] = p53 small molecule agonists, cell-based qHTS assay with human liver microsomes: qHTS cell viability counter screen (AID 1963579); further: nearly all actives have a fitted effect of over 45% in size; further: potency means the concentration at half of the fitted maximal effect
Outline: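 p53RE-bla cells, 4,000/well, dosed 5 hours after plating, with human liver microsomes (0.5 mg/mL final) plus NADPH (0.5 mg/mL final), 16 hours at 37 C. Viability read as CellTiter-Glo luminescence after 30 min at room temperature.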

[8] = p53 small molecule agonists, cell-based qHTS assay with rat liver microsomes: qHTS cell viability counter screen (AID 1963580); further: nearly all actives have a fitted effect of over 45% in size; further: potency means the concentration at half of the fitted maximal effect
Outline: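 Rat liver microsome (0.5 mg/mL final) and NADPH (0.5 mg/mL final) co-incubation with compounds for 16 h at 37 C on HCT-116 p53RE-bla cells; cytotoxicity taken from intracellular ATP luminescence.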

[9] = p53 small molecule agonists, cell-based qHTS assay (AID 1963582; active means well fitted activation curve with a large enough effect in the signal ratio in the repeat runs, not every such curve was filed as active; the % refers to the signal ratio)
Outline: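 Read-out is beta-lactamase FRET fluorescence after 2 h at room temperature with LiveBLAzer B/G substrate. p53 response element-bla cells were treated 16 h at 37 C with compounds in DMSO, added 5 h after seeding.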

[10] = target: 5-hydroxytryptamine receptor 2A (Homo sapiens) (UniProt P28223); experiment: 5-hydroxytryptamine receptor 2A (HTR2A) small molecule antagonists, cell-based qHTS assay (AID 1963586); further: nearly all actives have a fitted effect of over 45% in size; further: potency means the concentration at half of the fitted maximal effect
Outline: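 CHO cells stably expressing human HTR2A were plated for 18 h at 37 C, then loaded with calcium dye for 1 h. Compounds were preincubated 5 min at room temperature before DOI (4 nM solution) was added. Kinetic fluorescence was read for 3 min.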

[11] = target: 5-hydroxytryptamine receptor 2A (Homo sapiens) (UniProt P28223); experiment: 5-hydroxytryptamine receptor 2A (HTR2A) small molecule agonists, cell-based qHTS assay (AID 1963587); further: nearly all actives have a fitted effect of over 30% in size
Outline: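 Kinetic calcium-flux fluorescence (2 min, 1 sec intervals) after compound addition in agonist mode. HTR2A-CHO cells were cultured 18 h, then dye-loaded 1 h at 37 C.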

[12] = target: Muscarinic acetylcholine receptor M1 (Homo sapiens) (UniProt P11229); experiment: Cholinergic receptor muscarinic 1 (CHRM1) small molecule agonists, cell-based qHTS assay (AID 1963589); further: nearly all actives have a fitted effect of over 35% in size
Outline: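 Agonist-mode calcium-flux screen: compounds at 15 concentrations, three independent runs, were pin-transferred onto dye-loaded human CHRM1-CHO cells. Fluorescence was then recorded kinetically every second over minutes.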

[13] = target: D(2) dopamine receptor (Homo sapiens) (UniProt P14416); experiment: Dopamine D2 receptor (DRD2) small molecule agonists, cell-based qHTS assay (AID 1963594); further: nearly all actives have a fitted effect of over 35% in size
Outline: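 cAMP accumulation in DRD2-HEK293 cells measured by HTRF after 1 h detection; compounds added 10 min before NKH477 (200nM […]) forskolin-analogue stimulation, 30 min at room temperature, with Ro20-1724 present at 0.1 mM final.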

[14] = p53 small molecule agonists, cell-based qHTS assay: qHTS cell viability counter screen (AID 1963581); further: nearly all actives have a fitted effect of over 45% in size
Outline: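 Counter screen read by CellTiter-Glo luminescence (ATP content, 30 min at room temperature), run in the same wells as the beta-lactamase reporter read. HCT-116 p53RE-bla cells saw compounds for 16 h at 37 C.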

[15] = cAMP Responsive Elements (CRE) small molecule agonists, cell-based qHTS assay (AID 1963590)
Outline: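 Agonist mode: compound added to CRE-bla HEK 293T cells (2,000/well, 18 h after plating) for 3 h at 37 C/5% CO2. Reporter activity detected via FRET beta-lactamase substrate, 2 h room-temperature loading.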

[16] = target: Beta-2 adrenergic receptor (Homo sapiens) (UniProt P07550); experiment: Adrenergic beta2 receptor (ADRB2) small molecule antagonists, cell-based qHTS assay (AID 1963592); further: series mostly up to about 92 µM; nearly all actives have a fitted effect of over 50% in size
Outline: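 Assay format: CHO-ADRB2 cells, 18-20hr seeding at 37C/5% CO2, then compound plus 1nM isoproterenol agonist mix for 0.5hr RT. Homogeneous time-resolved fluorescence cAMP detection after 1hr, expressed as 665/615 nm ratio.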

[17] = target: Beta-2 adrenergic receptor (Homo sapiens) (UniProt P07550); experiment: Adrenergic beta2 receptor (ADRB2) small molecule agonists, cell-based qHTS assay (AID 1963593); further: potency means the concentration at half of the fitted maximal effect;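 on activation: CHO cells stably overexpressing human ADRB2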
Outline: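 CHO cells stably over-expressing ADRB2 were plated overnight at 37C, then dosed with compounds plus a stimulation mix containing 100uM IBMX and 25uM Ro-20-1724 for 0.5hr at room temperature. cAMP was measured by HTRF competition, 1hr.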

[18] = target: D(2) dopamine receptor (Homo sapiens) (UniProt P14416); experiment: Dopamine D2 receptor (DRD2) small molecule antagonists, cell-based qHTS assay (AID 1963595; active means well fitted inhibition curve with a large enough effect in the signal ratio in the repeat runs, with a control signal flat; the % refers to the signal ratio; further: potency means the concentration at half of the fitted maximal effect)
Outline: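 HEK293 cells stably expressing DRD2, preincubated with 0.1 mM Ro20-1724 and compounds 10 min, were stimulated with 200 nM NKH477 plus 12 nM quinpirole for 30 min at room temperature; cAMP measured by HTRF (665/620 nm).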

[19] = target: Muscarinic acetylcholine receptor M1 (Homo sapiens) (UniProt P11229); experiment: Cholinergic receptor muscarinic 1 (CHRM1) small molecule antagonists, cell-based qHTS assay (AID 1963588); further: nearly all actives have a fitted effect of over 40% in size
Outline: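 Compounds were tested at 15 concentrations in three independent runs. Dye-loaded CHRM1-CHO cells were exposed 5 min at room temperature before stimulation by acetylcholine added at 50nM. Intracellular calcium was read kinetically on FDSS for 3 min.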

[20] = cAMP Responsive Elements (CRE) small molecule antagonists, cell-based qHTS assay (AID 1963591; active means well fitted inhibition curve with a large enough effect in the signal ratio in the repeat runs, not every such curve was filed as active; the % refers to the signal ratio)
Outline: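 Antagonist mode: compounds are added alongside the adenylyl cyclase activator NKH477 (0.25 uM final) to CRE-bla HEK293T cells for 3 h. LiveBLAzer FRET substrate, 2 h at room temperature, reports bla expression.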

Chain of 5-hydroxytryptamine receptor 2A (Homo sapiens) (P28223 whole entry, looked up): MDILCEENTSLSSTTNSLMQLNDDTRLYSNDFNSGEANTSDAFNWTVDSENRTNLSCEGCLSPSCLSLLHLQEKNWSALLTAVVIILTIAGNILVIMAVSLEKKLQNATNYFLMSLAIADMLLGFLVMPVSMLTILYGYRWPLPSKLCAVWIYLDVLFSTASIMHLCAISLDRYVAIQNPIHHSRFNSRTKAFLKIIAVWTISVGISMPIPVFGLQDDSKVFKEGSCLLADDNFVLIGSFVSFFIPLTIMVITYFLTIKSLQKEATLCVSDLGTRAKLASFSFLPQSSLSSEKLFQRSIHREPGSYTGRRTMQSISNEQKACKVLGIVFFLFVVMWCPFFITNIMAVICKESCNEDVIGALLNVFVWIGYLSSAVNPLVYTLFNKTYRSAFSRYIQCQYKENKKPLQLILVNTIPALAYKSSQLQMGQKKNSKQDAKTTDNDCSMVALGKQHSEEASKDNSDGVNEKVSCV
Chain of Gonadotropin-releasing hormone receptor (Homo sapiens) (P30968 whole entry, looked up): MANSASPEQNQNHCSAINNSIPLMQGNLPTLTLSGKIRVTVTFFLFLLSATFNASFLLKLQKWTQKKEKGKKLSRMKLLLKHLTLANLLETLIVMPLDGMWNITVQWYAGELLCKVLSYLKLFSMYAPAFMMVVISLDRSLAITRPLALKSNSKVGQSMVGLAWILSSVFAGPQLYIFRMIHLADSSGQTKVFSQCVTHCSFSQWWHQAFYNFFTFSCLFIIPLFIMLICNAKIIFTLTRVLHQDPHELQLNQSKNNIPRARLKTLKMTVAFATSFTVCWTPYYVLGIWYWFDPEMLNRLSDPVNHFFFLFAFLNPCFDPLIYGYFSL
Chain of Beta-2 adrenergic receptor (Homo sapiens) (P07550 whole entry, looked up): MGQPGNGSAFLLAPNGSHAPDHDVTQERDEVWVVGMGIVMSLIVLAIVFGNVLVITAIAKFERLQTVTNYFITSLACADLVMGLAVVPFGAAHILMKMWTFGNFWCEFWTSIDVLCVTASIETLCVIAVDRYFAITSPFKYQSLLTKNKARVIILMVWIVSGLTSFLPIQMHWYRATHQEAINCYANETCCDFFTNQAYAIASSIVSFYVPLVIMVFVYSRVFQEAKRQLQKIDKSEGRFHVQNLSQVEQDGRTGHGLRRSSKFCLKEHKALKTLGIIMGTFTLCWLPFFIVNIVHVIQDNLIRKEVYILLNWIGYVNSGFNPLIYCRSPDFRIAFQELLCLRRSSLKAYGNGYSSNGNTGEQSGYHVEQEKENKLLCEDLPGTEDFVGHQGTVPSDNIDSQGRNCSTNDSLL
Chain of Muscarinic acetylcholine receptor M1 (Homo sapiens) (P11229 whole entry, looked up): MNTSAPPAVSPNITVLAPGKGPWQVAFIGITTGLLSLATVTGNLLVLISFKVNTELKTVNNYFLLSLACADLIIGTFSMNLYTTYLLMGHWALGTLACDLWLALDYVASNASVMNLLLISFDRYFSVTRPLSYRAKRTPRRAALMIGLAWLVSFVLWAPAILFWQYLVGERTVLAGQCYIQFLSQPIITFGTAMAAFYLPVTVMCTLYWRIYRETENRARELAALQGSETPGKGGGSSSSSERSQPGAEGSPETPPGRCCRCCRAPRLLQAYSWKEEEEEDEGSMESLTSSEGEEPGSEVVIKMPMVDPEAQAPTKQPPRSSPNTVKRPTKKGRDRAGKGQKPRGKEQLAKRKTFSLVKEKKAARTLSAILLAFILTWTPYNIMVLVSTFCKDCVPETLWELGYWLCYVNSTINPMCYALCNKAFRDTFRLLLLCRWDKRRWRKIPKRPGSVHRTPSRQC
Chain of D(2) dopamine receptor (Homo sapiens) (P14416 whole entry, looked up): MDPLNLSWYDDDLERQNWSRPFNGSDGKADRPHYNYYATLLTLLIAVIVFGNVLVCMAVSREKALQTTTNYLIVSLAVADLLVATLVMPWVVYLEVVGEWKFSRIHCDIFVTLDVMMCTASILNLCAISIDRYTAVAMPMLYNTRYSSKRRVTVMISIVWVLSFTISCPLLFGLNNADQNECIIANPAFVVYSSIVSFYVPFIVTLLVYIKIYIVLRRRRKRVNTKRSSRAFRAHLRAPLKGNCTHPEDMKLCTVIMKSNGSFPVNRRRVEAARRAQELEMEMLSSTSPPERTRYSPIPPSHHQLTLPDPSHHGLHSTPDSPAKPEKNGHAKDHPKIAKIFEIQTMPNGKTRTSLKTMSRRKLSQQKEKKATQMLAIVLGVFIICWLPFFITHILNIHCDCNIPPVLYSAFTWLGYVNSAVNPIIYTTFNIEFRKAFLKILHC

Structure (SMILES) | Potency [1] | Potency [2] | Potency [3] | outcome [4] | Potency [5] | Potency [6] | Potency [7] | Potency [8] | Potency [9] | Potency [10] | Potency [11] | Potency [12] | Potency [13] | Potency [14] | Potency [15] | Potency [16] | Potency [17] | Potency [18] | Potency [19] | Potency [20]
CN1CCCC(n2nc(Cc3ccc(Cl)cc3)c3ccccc3c2=O)CC1 (centres undefined) | inactive | inactive | inactive | inactive | inactive | inactive | inactive | inactive | inactive | 0.46 µM (active) | inactive | inactive | inactive |  |  |  |  |  |  | 
CCc1ccc(C(=O)C(C)CN2CCCCC2)cc1 (centres undefined) | inactive | inactive | inactive | inactive | inactive | inactive | inactive |  | inactive |  |  |  |  | inactive | inactive | inactive | inactive |  |  | 
NC(=O)C(c1ccccc1)(c1ccccc1)[C@@H]1CCN(CCc2ccc3c(c2)CCO3)C1 | inactive | inactive | inactive | inactive | inactive | inactive |  |  | inactive |  |  | inactive | inactive | inactive | inactive | inactive |  | inactive |  | 
C=CC(=O)OCC(CO)(COCC(COC(=O)C=C)(COC(=O)C=C)COC(=O)C=C)COC(=O)C=C | 4.28 µM (active) | 2.4 µM (active) | inactive | inactive | inactive | inactive | 3.2 µM (active) | 35.9 µM (active) |  | inactive | inactive | inactive | inactive |  |  |  | 30.3 µM (active) | 27 µM (active) | inactive | 
COC(=O)c1ccc(NC(C)=O)cc1OC | inactive | inactive | inactive | inactive | inactive | inactive | inactive | inactive | inactive | inactive | inactive | inactive | inactive |  | inactive | inactive | inactive | inactive |  | inactive
CC(C)CCCCCCOC(=O)c1ccc(C(=O)OCCCCCCC(C)C)c(C(=O)OCCCCCCC(C)C)c1 | inactive | inactive | inactive | inactive | inactive | inactive |  | inactive | inactive | inactive | inactive |  | inactive | inactive | inactive | inactive |  |  | inactive | inactive
CC1=NC(C)OC1C (centres undefined) | inactive | 61.1 µM (active) | inactive | inactive | inactive |  | inactive | inactive |  |  | inactive | inactive | inactive | inactive |  | inactive |  | inactive | inactive | 
CC(C)Cc1nccs1 | inactive | inactive | inactive | inactive | inactive | inactive | inactive | inactive |  | inactive | inactive |  | inactive |  |  | inactive |  | inactive | inactive | inactive
C=COCCCCO | inactive | inactive |  | inactive | inactive | inactive | inactive | inactive | inactive | inactive | inactive | inactive | inactive | inactive | inactive | inactive | inactive | inactive |  | inactive
O=C1OC(=O)c2cc([N+](=O)[O-])ccc21 | inactive | inactive | inactive | inactive |  | inactive | inactive | inactive | inactive | inactive | inactive | inactive | inactive | inactive | inactive | inactive | inactive | inactive |  | inactive
CN(C)CCCCl | inactive | inactive |  | inactive | inactive | inactive | inactive | inactive | inactive | inactive |  |  | inactive | inactive | inactive | inactive |  | inactive | inactive | inactive
O=C(O)Cc1ccccc1Oc1ccc(Cl)cc1Cl | inactive | inactive | inactive | inactive | inactive |  |  | inactive |  |  | inactive | inactive | inactive | inactive |  | inactive | inactive | inactive | inactive | inactive
CC(C)(C)NCC(O)COc1cccc2c1CCC(=O)N2 (centres undefined) | inactive | inactive | inactive |  | inactive | inactive | inactive | inactive | inactive | inactive | inactive | inactive |  |  | inactive |  |  | inactive | inactive | inactive
C[C@H]1O[C@H](O[C@H]2[C@H](O)[C@@H](O)[C@@H](O[C@H]3[C@H](O)[C@@H](O)[C@H](O)O[C@@H]3CO)O[C@@H]2CO)[C@H](O)[C@@H](O)[C@@H]1N[C@H]1C=C(CO)[C@@H](O)[C@H](O)[C@H]1O | inactive | inactive | inactive | inactive | inactive |  | inactive |  |  |  |  |  | inactive | inactive | inactive | inactive | inactive | inactive |  | inactive
CCCCCCCCCCCCSC | inactive | inactive |  | inactive | inactive | inactive | inactive | inactive | inactive | inactive | inactive | inactive | inactive | inactive | inactive | inactive |  | inactive | inactive | inactive
